Only some compounds are listed: those with a hit (about 2.9% of all), similar ones and a draw of the others.
MEKK2 mut-MEK5: signal of MEK5 binding to mutant human MEKK2 PB1 domain; hit rate 0.35% among 290,000; AID 1530; percent response, % at 10 µM; bead flow cytometry, Alexa488-MEK5 binding to MEKK2 mutant; in the data active = percent response above about 24%, passing the limit was not always enough
MEKK2wt PB1 HTS: raises or lowers MEK5 binding to wildtype human MEKK2 PB1 domain | bead flow cytometry, Alexa488-MEK5 binding to MEKK2 WT; actives lie on both sides | binding response (% of control), % at 10 µM | hit rate 1.1% among 290,000 | AID 1531; in the data active = binding response below about 67% or above about 130%
MEKK3 PB1 HTS: MEKK3-MEK5 PB1 interaction, increase or decrease; bead-based flow cytometry, Alexa488-MEK5 binding to MEKK3; actives lie on both sides; 0 = blocked by unlabeled MEK5, 100 = vehicle; binding response (% of control), % at 10 µM; hit rate 1.4% among 290,000;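 active = binding response more than 3 SD above or below the average of its plate-row segment, actives on both sides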;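 note: Alexa488 bead fluorescence after subtracting the streptavidin-only scavenger bead signal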
Target sequence (Q99759 whole entry, looked up): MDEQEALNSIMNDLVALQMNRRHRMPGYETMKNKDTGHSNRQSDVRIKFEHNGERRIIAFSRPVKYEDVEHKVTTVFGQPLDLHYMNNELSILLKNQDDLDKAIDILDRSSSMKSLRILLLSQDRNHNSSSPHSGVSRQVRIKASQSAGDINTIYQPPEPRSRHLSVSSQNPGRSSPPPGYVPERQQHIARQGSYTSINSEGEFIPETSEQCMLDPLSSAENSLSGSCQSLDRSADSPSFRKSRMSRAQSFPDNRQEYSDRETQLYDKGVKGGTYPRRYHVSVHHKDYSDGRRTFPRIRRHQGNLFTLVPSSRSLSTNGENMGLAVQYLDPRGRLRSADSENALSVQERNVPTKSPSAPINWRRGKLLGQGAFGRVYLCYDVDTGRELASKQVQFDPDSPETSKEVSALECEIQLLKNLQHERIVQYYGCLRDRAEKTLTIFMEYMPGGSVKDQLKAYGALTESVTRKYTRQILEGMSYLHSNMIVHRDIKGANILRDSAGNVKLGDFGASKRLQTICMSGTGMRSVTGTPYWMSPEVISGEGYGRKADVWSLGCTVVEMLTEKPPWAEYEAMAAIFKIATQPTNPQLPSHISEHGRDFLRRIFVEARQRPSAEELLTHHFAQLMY
B2AR ag: activates human beta-2 adrenergic receptor causing internalization; Am2.2-beta2AR cells, FAP receptor internalization, flow cytometry; response, % (no concentration beside the values); hit rate 0.43% among 340,000;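 active = response above a set limit, near 3 SD of response in nonfluorescent compounds, cut at about 42% in these data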
GRK2 aptamer HTS: blocks RNA aptamer binding to human GRK2 | P25098 | bead flow cytometry, FAM-aptamer displacement from GRK2 | inhibition of aptamer binding, % at 10 µM | hit rate 0.59% among 330,000;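 active = inhibition of aptamer binding above 40%, roughly 3 SD of noise, on plates passing a quality check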;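 note: median bead fluorescence of bound FAM aptamer so fluorescent compounds give negative values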
* = called active by the depositor; · = no result shown; [ ] = dose if it differs, or a comment.

SMILES	MEKK2 mut-MEK5	MEKK2wt PB1 HTS	MEKK3 PB1 HTS	B2AR ag	GRK2 aptamer HTS
CCC(C)NC(=O)Cc1c(C)c2cc3c(cc2oc1=O)OC(C)(C)CC3 (configuration not stated)	-1	100	104	9	1
O=c1oc(Cl)c(Cl)c2ccccc12	·	·	·	62*	0
Cc1cccc(N(CC(=O)NCCc2ccccc2)C(=O)CCC(=O)Nc2ccccn2)c1C	3	98	96	-15	1
CCN(CC)Cc1c(C(=O)N/N=C/c2ccccn2)nnn1-c1nonc1N	-5	102	102	-17	5
CSCc1c(C(=O)Nc2ccccc2N2CCOCC2)oc2ccccc12	·	·	·	0	0
O=c1[nH][nH]c2c(N=Cc3ccccc3O)ccc(F)c12	-14	58*[inhibitor]	57*[inhibitor]	1	·
C/C(CC(=O)N1CCN(C=O)CC1)=N\NC(=O)c1cccc([N+](=O)[O-])c1	5	15*	108	3	0
Cc1nc2c(nc1C)C(=O)c1ccccc1C2=O	·	·	·	-1	·
CN(C)C(CNc1ncnc2ccccc12)c1c(F)cccc1Cl (configuration not stated)	0	99	100	7	6
Cc1nn(CC(=O)NCCCN2CCN(Cc3ccccc3)CC2)c(=O)c2cc(-c3ccccc3)nn12	16	116	103	-9	0
CC(=O)OCC(=O)[C@@]12OC3(CCCC3)O[C@@H]1C[C@H]1[C@@H]3CCC4=CC(=O)C=C[C@]4(C)[C@@]3(F)[C@@H](O)C[C@@]12C	3	-3.0*	85	20	5
CCOC(=O)C1=C(O)/C(=C/c2ccc(CNC(=O)C(=O)Nc3ccc(C)cc3)o2)N=C1C	-2	90	96	75*	0
C[C@H](CO)N1C[C@H](C)[C@@H](CN(C)S(C)(=O)=O)Oc2ccc(NC(=O)c3ccncc3)cc2C1=O	·	·	·	0	3
C=C(C)C(=O)Nc1cccc(C2=NOC3(C2)C[C@H](C(N)=O)N(C(=O)COc2ccc(Cl)cc2)C3)c1 (some centres not stated)	-8	82	90	-18	97*
O=C(Nc1c2c(nn1-c1cccc(Cl)c1)CS(=O)(=O)C2)c1ccco1	-14	42*[inhibitor]	36*[inhibitor]	-1	9
Cc1ccccc1C(=O)N1[C@@H](C(C)C)COc2cc(Br)ccc2S1(=O)=O	·	·	·	14	·
O=C(Nc1cc(Cl)ccc1Cl)P(=O)(O)c1ccccc1	·	·	·	-3	·
Cn1c(=O)c([N+](=O)[O-])c(Cl)c2ccccc21	-8	95	99	89*	·
COc1ccc(C2/C=C\CN(C(=O)OCc3ccccc3)CC(=O)N2Cc2ccc(F)cc2)cc1 (configuration not stated)	3	97	108	0	·
CN(C)CCCN(C(=O)c1cc(-c2cccs2)nc2ccccc12)c1nc2ccc(F)cc2s1	54*	203*	109	16	0
Cc1ccc(S(=O)(=O)c2nnn3c2nc(NC2CCN(Cc4ccccc4)CC2)c2ccccc23)cc1C	30*	176*	111	41	0
COc1ccc([N+](=O)[O-])cc1N(CC(=O)NC1CCCCC1)S(C)(=O)=O	3	108	102	-4	0
COC(=O)c1ccc(COc2ccccc2/C=C/C(=O)c2ccc(OCC(=O)O)cc2)cc1	11	107	107	47*	0
Cc1nn(CC(=O)NCCCN2CCC(Cc3ccccc3)CC2)c(=O)c2cc(-c3ccccc3)nn12	48*	161*	108	29	0
CCc1nccn1CCC(=O)NC1CCCc2c1cnn2-c1ccc(F)cc1F (configuration not stated)	-22	66*[inhibitor]	71*[inhibitor]	-7	0
SMILES	MEKK2 mut-MEK5	MEKK2wt PB1 HTS	MEKK3 PB1 HTS	B2AR ag	GRK2 aptamer HTS
CCOc1ccccc1NC(=O)Cn1c(=O)n(-c2ccccc2)c(=O)c2oc3ccccc3c21	10	5.0*	96	-1	2
COc1ccc(C(=O)NNC(=O)c2ccc(F)c(S(=O)(=O)N3CCOCC3)c2)cc1	·	·	·	-1	0
CCCCn1c(N)c(N(CC(C)C)C(=O)c2ccc(N3C(=O)CCC3=O)cc2)c(=O)[nH]c1=O	·	·	·	0	0
Cc1cc(C)c(NC(=O)CNC(=O)COC(=O)CN2C(=O)NC3(CCCC3)C2=O)c(C)c1	·	·	·	2	0
COCCn1nnnc1CN(Cc1cccnc1)Cc1cc2cc(OC)ccc2[nH]c1=O	2	103	102	-9	·
Cc1cc(C)c2sc(N(CCCN(C)C)C(=O)c3ccc(S(=O)(=O)N4CCc5ccccc5C4)cc3)nc2c1	·	·	·	51*	0
NC(=O)c1nsc(C(=O)N(c2cccc(F)c2)C(C(=O)NC2CCCC2)c2ccco2)c1N (configuration not stated)	-37	0.0*[inhibitor]	1.0*[inhibitor]	-5	2
Cc1cccn2c(=O)c3cc(C(=O)NC4CCCC4)c(=N)n(Cc4ccc(F)cc4)c3nc12	0	98	99	103*	0
COc1ccc(CCNCc2ccc(OCC(=O)N3CCCCC3)c(OC)c2)cc1OC	-3	97	96	1	0
C/C(=N\NC(=O)c1ccncc1)c1cc2ccccc2oc1=O	-1	105	110	0	0
O=C(C(=Cc1ccccc1)CN1CCCCC1)c1ccccc1	·	·	·	49*	·
Cc1c(NC(=O)c2cnc(Cl)c(Cl)c2)c(=O)n(-c2ccccc2)n1C	-19	46*[inhibitor]	50*[inhibitor]	-4	1
O=C(/C=C/c1ccccc1[N+](=O)[O-])N1CCN(c2ccc(F)cc2)CC1	1	98	101	-9	1
COc1ccccc1CNC(=O)/C=C/c1ccc(S(=O)(=O)NCc2ccco2)cc1	-1	100	100	3	62*
O=C(Nc1ccccn1)c1cccc(S(=O)(=O)N2CCCC2)c1	-4	97	82*[inhibitor]	-6	2
CN(C)c1ccc(/C=C/c2ccc3ccccc3[n+]2C)cc1	27	2.0*	97	-16	2
Cc1cc(C)c[n+](CC(=O)c2ccc(C)c([N+](=O)[O-])c2)c1	3	108	97	-6	0
O=C(COC(=O)/C=C/c1ccc(F)cc1)Nc1ccccc1-c1ccccc1	-2	96	69*[inhibitor]	-3	2
O=C(N/N=C/c1ccc(O)cc1)c1ccc(COc2cc(Cl)ccc2Cl)o1	12	96	105	49*	1
CCCn1cnc2scc(-c3ccc(C)c(C)c3)c2c1=O	5	102	103	-6	0
Cc1cccn2c(=O)c3cc(C(N)=S)c(=N)n(CCCOC(C)C)c3nc12	1	101	104	71*	2
C/C(=N\NC(=O)CCCOc1ccc(Cl)cc1C)c1ccc(C)o1	-4	92	90	4	90*
CC(=O)NCCC(=O)N1CCCC(N2CCN(c3cccc(Cl)c3)CC2)C1 (configuration not stated)	2	103	101	-5	5
O=C1CCc2cc(S(=O)(=O)NC(Cc3ccccc3)C(=O)N3CCN(c4ccccn4)CC3)ccc2N1 (configuration not stated)	-10	95	103	5	3
COc1ccc(CNC(=O)[C@@H](NC(=O)C2CCN(C(=O)[C@@H](N)CC(C)C)CC2)C(C)C)cc1	3	102	102	-6	0
